Compound activity as filed in PubChem.
DAX1 inh-1 = DAX1 (NR0B1) inhibitors on StAR promoter, primary screen, cell-based, luminescence, SF-1 (NR5A1), full-length DAX-1 | HEK293T StAR-luciferase reporter, SF-1/DAX-1 repression relief | inhibition, % at 6.8 µM | actives 1.1% (n = 370,000) | AID 652010, 2013;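 active means inhibition above the mean over all tested compounds plus 3 SD, cut at about 3.6% in these data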;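 further: 0% = DAX-1 cells with DMSO and 100% = cells lacking DAX-1 with DMSO; higher inhibition means more luminescence from relief of DAX-1 repression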
DAX1 inh-2 = DAX1 (NR0B1) inhibitors, primary screen, cell-based, HEK293, Gal4-DAX1, luciferase luminescence. AID 504766, 2011. actives 0.99% (n = 340,000). HEK293 Gal4-DAX1 luciferase reporter. inhibition, % at 6.75 µM. Nuclear receptor subfamily 0 group B member 1 (Homo sapiens), P51843;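 active means inhibition above the mean over all tested compounds plus 3 SD, cut at about 4.2% in these data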;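 further: 0% = DAX1-transfected cells with DMSO and 100% = empty-vector control cells with DMSO; inhibition shows as a rise in luminescence from relieved DAX1 repression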
hgDAF-12 ag = H. glycines DAF-12 receptor agonists, primary screen, cell-based, luminescence, HEK293, GAL4 fusion, UAS-luciferase. Nuclear hormone receptor DAF-12 (Heterodera glycines), GAL4 fusion. HEK293 GAL4-hgDAF12 UAS-luciferase reporter, agonist luminescence; normalized to butyrate control. activation, % at 6.8 µM. actives 1.8% (n = 370,000);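 active means activation above a cutoff set at the mean of all screened compounds plus 3 SD, cut at about 10% in these data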;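 further: 0% = DMSO wells and 100% = sodium butyrate wells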
ssDAF12 agonist = S. stercoralis DAF-12 nuclear receptor activators, primary screen, cell-based, luminescence, HEK293, GRIP1 co-expression, lit1-tk-luc | AID 652126, 2013 | activation, % at 6.8 µM | actives 1% (n = 370,000) | HEK293 ssDAF-12/GRIP1 lit1-tk-luc reporter; % of 3 µM dafachronic acid response;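 active means activation above the mean over all tested compounds plus 3 SD, cut at about 0.9% in these data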;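 further: 0% = DMSO-only wells and 100% = 3 µM delta7-dafachronic acid wells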
hcDAF12 agonist = H. contortus DAF-12 nuclear receptor activators, primary screen, cell-based, luminescence, HEK293, lit1-tk-luc reporter; HEK293 hcDAF-12 lit1-tk-luc reporter; 0% DMSO, 100% Δ7-dafachronic acid; activation, % at 6.8 µM; actives 1.4% (n = 370,000); AID 652067, 2013;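 active means activation above the mean of all tested compounds plus 3 SD, cut at about 5.5% in these data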;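 further: 100% = response to 3 µM Δ7-dafachronic acid high control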
DAX1 inh confirm = DAX1 (NR0B1) inhibitors relieving SF-1 repression, confirmation, cell-based, luminescence, HEK293T, full-length DAX-1, SF-1 activated StAR promoter; HEK293T StAR-promoter luciferase reporter, SF-1/DAX-1 repression; inhibition, % at 6.8 µM; shares compounds with DAX1 inh-1; actives 87% (n = 2,400);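 active means inhibition above the average of every tested compound plus 3 SD, cut at about 3.8% in these data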;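 further: 0% = DAX-1 cells with DMSO and 100% = no DAX-1 control cells with DMSO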
SF1 AF2mut Luc = StAR reporter signal changes without DAX1, counter-screen for DAX1 inhibitor project, cell-based, luminescence, AF-2 mutant SF-1, transactivation; shares compounds with DAX1 inh-1; HEK293 StAR-luciferase, SF-1 AF2 mutant; inhibition, % at 6.8 µM; actives 78% (n = 2,400);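 active means inhibition above the mean of all tested compounds plus 3 SD, cut at about 3% in these data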;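 further: 0% = DAX-1 transfected cells with DMSO and 100% = cells without DAX-1 with DMSO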
LXRb hcDAF ctr = LXR agonists, Gal4 luciferase reporter, confirmation, counter-screen for hcDAF-12 agonist project, cell-based, luminescence, HEK293, H. contortus campaign; shares compounds with hcDAF12 agonist; HEK293 Gal4-LXR tk-luc reporter, 24 h; normalized: DMSO 0%, positive control 100%; activation, % at 6.8 µM; 3,400 tested, under 10 active; AID 743027, 2013;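 active means mean percent activation of the reporter above a cutoff set as the average over tested compounds plus their standard deviation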
Target sequence (P55055 whole entry, looked up, the tested form may be a part): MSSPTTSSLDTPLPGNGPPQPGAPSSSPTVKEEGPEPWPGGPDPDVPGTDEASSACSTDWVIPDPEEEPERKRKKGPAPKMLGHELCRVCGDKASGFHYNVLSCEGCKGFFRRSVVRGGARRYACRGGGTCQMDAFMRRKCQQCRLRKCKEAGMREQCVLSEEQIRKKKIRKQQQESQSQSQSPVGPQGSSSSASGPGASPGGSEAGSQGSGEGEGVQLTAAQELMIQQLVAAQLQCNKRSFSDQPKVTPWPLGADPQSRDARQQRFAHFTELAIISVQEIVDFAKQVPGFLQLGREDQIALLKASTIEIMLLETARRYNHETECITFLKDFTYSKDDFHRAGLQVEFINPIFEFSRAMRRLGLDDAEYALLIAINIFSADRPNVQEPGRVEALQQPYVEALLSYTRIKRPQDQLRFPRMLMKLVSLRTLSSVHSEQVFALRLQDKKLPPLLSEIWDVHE
hcDAF12 conf = H. contortus DAF-12 receptor agonists, confirmation, cell-based, luminescence, HEK293, lit1-tk-luc, triplicate; activation, % at 6.8 µM; shares compounds with hcDAF12 agonist; HEK293 hcDAF-12 lit1-tk-luc reporter; % of Δ7-dafachronic acid response; actives 61% (n = 3,400);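 active means mean activation across triplicate tests above the threshold derived from the earlier primary screen, cut at about 5.5% in these data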;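 further: 0% = DMSO only wells and 100% = 3 µM Δ7-dafachronic acid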
hgDAF12 conf = H. glycines DAF-12 receptor agonists, confirmation, cell-based, luminescence, HEK293, GAL4-LBD fusion. actives 80% (n = 3,300). activation, % at 6.8 µM. HEK293 GAL4-hgDAF12 luciferase reporter, agonist mode; percent of butyrate response. shares compounds with hgDAF-12 ag;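 active means mean activation over triplicate wells above the hit cutoff derived from the earlier primary screen, cut at about 11% in these data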;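 further: 0% = DMSO low control and 100% = 2 mM sodium butyrate high control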
LXR ag 2 = LXR agonists, Gal4 luciferase reporter, confirmation, counter-screen for hgDAF-12 agonist project, cell-based, luminescence, HEK293, H. glycines campaign; shares compounds with hgDAF-12 ag; 24 h; activation, % at 6.8 µM; 3,300 tested, under 10 active; AID 743051, 2013;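 active means mean activation of the triplicate above a set limit carried over from the primary screen, none filed active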
* marks the source's active call; other numbers are inactive results. Rows were chosen to be rich in hits. Some 4.1% of all compounds tested hit in one or more screens of this group.

Results for O=C(/C(C=Nc1ccc(Br)cc1)=C(/O)c1ccco1)C(F)(F)F ?
DAX1 inh-1: 5.3*; DAX1 inh-2: -0.1; hgDAF-12 ag: 18.9*; ssDAF12 agonist: 0.2; hcDAF12 agonist: 5.3; DAX1 inh confirm: 16.9*; SF1 AF2mut Luc: -3.4; hgDAF12 conf: 16.5*; LXR ag 2: 1.1

What do the screens show for `COc1cc(OC)cc(C(=O)Nc2nc3ccc(S(C)(=O)=O)cc3s2)c1`?
DAX1 inh-1: -0.3; DAX1 inh-2: 0.1; hgDAF-12 ag: 5.5; ssDAF12 agonist: -1.2; hcDAF12 agonist: 3.4

Results for C#CCN(CC=C)Cc1ccc(OC)cc1OC ?
DAX1 inh-1: -0.2; hgDAF-12 ag: -3.6; ssDAF12 agonist: -1.1; hcDAF12 agonist: -0.3

What do the screens show for `COc1cc(/C=N/N=C(N)N)ccc1OCc1ccc(Cl)cc1`?
DAX1 inh-1: -0.3; DAX1 inh-2: -1.9; hgDAF-12 ag: 5.4; ssDAF12 agonist: -0.4; hcDAF12 agonist: 1.4

Results for COc1cccc(CCNC(=O)c2cc(COc3ccc(C)c(C)c3)on2)c1OC ?
DAX1 inh-1: 4.6*; DAX1 inh-2: 4.4*; hgDAF-12 ag: 13.8*; ssDAF12 agonist: 0.1; hcDAF12 agonist: 4.3; DAX1 inh confirm: 7.8*; SF1 AF2mut Luc: 3.4*; hgDAF12 conf: 16.0*; LXR ag 2: 0.8

What do the screens show for `COc1cc(NC(=O)CSc2nnc3ccccn23)cc(OC)c1OC`?
DAX1 inh-1: 0.7; DAX1 inh-2: 0.5; hgDAF-12 ag: 0.7; ssDAF12 agonist: -1.6; hcDAF12 agonist: -0.9

Results for COc1ccc(/C=C/c2nc(-c3ccccc3O)n[nH]2)cc1 ?
DAX1 inh-1: 4.6*; DAX1 inh-2: 2.0; hgDAF-12 ag: 20.0*; ssDAF12 agonist: 0.1; hcDAF12 agonist: 6.5*; DAX1 inh confirm: 14.3*; SF1 AF2mut Luc: 8.4*; hgDAF12 conf: 18.0*; LXR ag 2: 0.5
